Shown is part of a subset that was picked to be rich in hits.
Menin-MLL FL inh – displaces fluorescein MLL peptide from human menin. 290,000 tested, under 10 active. FP activity change, % at 61.4 µM. Fluorescence polarization, fluorescein-MLL peptide displacement from menin; active = well fitted curve in the direction sought with a large enough effect in the polarisation, not every such curve was filed as active; inconclusive = small, poorly fitted or top-dose-only effect, or effect the other way, or a change in a side signal; inactive = no such curve, though single readings can be large or run the other way; the % refers to the polarisation; note: % of control where 0% means no effect
aGal spleen mod – inhibitors or activators of human alpha-galactosidase in spleen homogenate. human spleen homogenate, 4MU-alpha-Gal fluorescence, 40 min. AID 2107. Potency, µM (titrated, usually from 80 µM), inactives show at the highest dose activity change, negative = inhibition, usual class: inhibitors. P06280. actives 0.008% (n = 240,000);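 note: potency is the fitted concentration of half-maximal effect; 0% = enzyme with vehicle and -100% = no enzyme basal signal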
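Human spleen homogenate (1 ug) as enzyme source, 4-methylumbelliferyl-alpha-D-galactopyranoside 1 mM final, citrate/phosphate pH 5.0 with 0.01% Tween-20. Compounds 40 min at 37C, NaOH/glycine stop; fluorescence Ex 365/Em 440, Hill-fit AC50.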
a7 integrin act – activates integrin-mediated alleviation for muscular dystrophy; actives 0.064% (n = 350,000); AID 624291; alpha7betagal myoblasts, beta-gal FDG fluorescence, 48 h; Potency, µM (highest dose often 38.3 µM), for inactives: at the top dose activation, actives largely listed as activators;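 note: potency is the fitted concentration of half-maximal effect; 100% = response of the positive control SU9516; nearly all actives have a fitted effect of over 60% in size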
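alpha7betagal+/- myoblasts (passage 13, 250/well) treated 48 h at 37C with compounds at 1:260 dilution of DMSO stock. Lysed, then beta-galactosidase activity read as FDG fluorescence (ex 480/em 540) after 30 min, with pre-read for autofluorescence.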
Menin MLL FP TR – menin-MLL binding inhibition, Texas Red mutant peptide; O00255; Menin + Texas Red MLL mutant peptide, fluorescence polarization; Potency, µM (titrated, usually from 61.6 µM), without a hit: at the highest dose FP activity change, negative = inhibition, most hits filed as inhibitors; actives 0.23% (n = 270,000); active = well fitted inhibition curve with a large enough effect in the polarisation, with a control signal flat, not every such curve was filed as active; inconclusive = small, poorly fitted or top-dose-only effect, or effect the other way, or a change in a side signal; inactive = no such curve, though single readings can be large or run the other way; the % refers to the polarisation; note: potency is the fitted concentration of half-maximal effect; % of control where 0% means no effect
MLL CXXC-DNA inh – MLL CXXC-DNA interaction inhibition | Q03164 | MLL-CXXC / FITC-HOXA9 DNA fluorescence polarization | Potency, µM (highest dose often 115 µM), without a hit: at the top dose activity change, negative = inhibition, usual class: inhibitors | actives 0.037% (n = 290,000) | AID 2662; active = well fitted inhibition curve with a large enough effect in the polarisation, with a control signal flat, not every such curve was filed as active; inconclusive = small, poorly fitted or top-dose-only effect, or effect the other way, or a change in a side signal; inactive = no such curve, though single readings can be large or run the other way; the % refers to the polarisation; note: potency is the fitted concentration of half-maximal effect
Target sequence (Q03164 whole entry, looked up): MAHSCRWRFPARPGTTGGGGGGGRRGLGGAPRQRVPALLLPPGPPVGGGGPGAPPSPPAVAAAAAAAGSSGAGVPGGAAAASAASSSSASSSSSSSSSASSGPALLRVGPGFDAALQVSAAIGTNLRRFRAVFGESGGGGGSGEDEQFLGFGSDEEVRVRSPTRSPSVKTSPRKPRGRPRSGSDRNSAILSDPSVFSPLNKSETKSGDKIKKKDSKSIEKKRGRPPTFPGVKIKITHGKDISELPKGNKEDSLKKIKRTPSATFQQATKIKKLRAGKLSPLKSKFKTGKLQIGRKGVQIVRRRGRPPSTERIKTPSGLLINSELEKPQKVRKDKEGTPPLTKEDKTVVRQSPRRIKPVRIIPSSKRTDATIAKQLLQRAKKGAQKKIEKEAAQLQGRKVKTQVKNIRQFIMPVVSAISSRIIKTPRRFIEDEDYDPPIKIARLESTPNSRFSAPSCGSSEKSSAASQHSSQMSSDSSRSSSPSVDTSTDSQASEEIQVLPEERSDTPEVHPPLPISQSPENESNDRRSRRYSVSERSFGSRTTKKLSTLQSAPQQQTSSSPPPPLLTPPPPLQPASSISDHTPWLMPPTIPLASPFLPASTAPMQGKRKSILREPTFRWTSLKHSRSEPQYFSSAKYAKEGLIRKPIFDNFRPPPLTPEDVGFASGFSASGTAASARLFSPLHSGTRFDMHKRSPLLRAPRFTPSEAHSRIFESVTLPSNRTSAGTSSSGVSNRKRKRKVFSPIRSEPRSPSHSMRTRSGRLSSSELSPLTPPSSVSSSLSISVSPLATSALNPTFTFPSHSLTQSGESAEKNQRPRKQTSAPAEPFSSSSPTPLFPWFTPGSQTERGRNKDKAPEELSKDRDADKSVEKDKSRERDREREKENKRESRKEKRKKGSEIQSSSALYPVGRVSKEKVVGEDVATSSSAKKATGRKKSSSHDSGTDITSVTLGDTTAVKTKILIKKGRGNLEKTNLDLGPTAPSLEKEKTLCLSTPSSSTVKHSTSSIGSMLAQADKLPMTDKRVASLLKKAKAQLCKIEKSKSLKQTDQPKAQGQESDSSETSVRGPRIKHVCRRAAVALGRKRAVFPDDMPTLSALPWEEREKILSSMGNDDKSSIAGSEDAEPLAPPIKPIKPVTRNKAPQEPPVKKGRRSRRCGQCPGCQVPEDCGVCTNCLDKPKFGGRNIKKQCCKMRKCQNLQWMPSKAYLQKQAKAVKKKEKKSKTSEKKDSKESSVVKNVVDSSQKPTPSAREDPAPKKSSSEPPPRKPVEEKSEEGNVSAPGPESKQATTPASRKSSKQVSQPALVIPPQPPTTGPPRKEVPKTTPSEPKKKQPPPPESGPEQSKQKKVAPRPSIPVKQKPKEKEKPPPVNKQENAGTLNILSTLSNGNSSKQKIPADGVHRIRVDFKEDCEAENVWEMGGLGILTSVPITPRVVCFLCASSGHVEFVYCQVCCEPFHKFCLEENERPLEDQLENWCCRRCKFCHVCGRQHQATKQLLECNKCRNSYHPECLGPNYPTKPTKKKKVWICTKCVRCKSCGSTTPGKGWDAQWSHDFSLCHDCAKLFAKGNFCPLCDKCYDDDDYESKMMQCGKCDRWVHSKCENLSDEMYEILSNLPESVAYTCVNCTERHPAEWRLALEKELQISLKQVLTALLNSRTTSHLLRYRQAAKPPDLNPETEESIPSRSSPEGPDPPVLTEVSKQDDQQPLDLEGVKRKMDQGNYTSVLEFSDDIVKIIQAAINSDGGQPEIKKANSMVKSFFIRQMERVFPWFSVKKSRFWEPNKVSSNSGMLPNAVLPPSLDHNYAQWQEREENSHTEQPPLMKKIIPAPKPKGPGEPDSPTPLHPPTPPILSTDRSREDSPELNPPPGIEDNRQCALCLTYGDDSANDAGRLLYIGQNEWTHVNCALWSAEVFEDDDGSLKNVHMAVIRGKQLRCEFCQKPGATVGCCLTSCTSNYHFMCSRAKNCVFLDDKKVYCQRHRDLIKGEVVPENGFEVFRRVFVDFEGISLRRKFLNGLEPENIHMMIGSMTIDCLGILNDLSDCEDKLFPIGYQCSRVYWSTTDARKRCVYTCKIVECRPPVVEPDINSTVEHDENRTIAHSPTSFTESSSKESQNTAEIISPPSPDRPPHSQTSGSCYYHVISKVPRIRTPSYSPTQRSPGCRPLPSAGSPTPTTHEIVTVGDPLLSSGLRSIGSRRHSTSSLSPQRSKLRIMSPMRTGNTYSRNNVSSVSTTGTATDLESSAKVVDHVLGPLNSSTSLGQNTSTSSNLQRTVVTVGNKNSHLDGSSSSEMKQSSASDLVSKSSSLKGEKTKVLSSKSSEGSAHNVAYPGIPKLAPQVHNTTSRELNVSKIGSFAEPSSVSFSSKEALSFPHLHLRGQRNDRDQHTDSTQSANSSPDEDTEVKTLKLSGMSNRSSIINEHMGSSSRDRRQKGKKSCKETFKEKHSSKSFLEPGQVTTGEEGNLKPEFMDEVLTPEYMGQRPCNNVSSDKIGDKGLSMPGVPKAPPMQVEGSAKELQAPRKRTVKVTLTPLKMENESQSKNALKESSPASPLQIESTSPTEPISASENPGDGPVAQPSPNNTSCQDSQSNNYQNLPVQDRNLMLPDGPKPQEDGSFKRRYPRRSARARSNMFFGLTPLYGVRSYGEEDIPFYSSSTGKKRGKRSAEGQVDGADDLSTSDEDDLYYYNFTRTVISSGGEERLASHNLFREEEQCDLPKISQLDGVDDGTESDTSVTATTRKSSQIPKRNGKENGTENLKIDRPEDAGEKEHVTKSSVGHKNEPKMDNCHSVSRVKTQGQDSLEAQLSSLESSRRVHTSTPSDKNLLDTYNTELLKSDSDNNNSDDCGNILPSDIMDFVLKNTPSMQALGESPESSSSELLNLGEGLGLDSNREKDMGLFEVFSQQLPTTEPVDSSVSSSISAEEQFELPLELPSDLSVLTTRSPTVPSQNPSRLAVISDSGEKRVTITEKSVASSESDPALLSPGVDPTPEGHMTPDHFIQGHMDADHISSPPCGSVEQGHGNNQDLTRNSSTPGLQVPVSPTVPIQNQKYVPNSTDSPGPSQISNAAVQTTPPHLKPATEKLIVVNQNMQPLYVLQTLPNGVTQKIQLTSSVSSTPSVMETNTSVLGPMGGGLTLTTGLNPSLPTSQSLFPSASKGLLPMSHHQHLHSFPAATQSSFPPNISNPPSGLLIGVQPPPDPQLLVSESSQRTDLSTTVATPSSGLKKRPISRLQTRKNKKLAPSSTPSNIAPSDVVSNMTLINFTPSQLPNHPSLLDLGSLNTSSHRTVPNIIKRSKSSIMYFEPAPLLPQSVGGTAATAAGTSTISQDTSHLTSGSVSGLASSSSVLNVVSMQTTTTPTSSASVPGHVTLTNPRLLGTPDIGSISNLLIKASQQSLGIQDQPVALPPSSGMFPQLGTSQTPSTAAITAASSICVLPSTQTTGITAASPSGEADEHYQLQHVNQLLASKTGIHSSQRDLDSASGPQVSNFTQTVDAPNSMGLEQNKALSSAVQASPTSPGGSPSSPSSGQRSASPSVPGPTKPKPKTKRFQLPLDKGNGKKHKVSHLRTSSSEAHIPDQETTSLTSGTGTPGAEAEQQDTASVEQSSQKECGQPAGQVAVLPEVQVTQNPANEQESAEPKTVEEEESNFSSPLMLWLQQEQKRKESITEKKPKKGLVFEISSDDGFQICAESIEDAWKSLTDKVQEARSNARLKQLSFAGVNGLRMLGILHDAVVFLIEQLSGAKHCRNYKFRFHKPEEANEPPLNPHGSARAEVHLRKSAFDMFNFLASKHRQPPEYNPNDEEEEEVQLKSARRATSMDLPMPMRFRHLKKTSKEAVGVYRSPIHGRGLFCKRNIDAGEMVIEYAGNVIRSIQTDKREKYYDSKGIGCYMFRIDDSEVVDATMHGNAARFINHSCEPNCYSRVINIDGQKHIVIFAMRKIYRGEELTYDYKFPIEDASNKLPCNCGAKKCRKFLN
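Steps: dispense CXXC domain solution (7 uM) → pin compounds or unlabeled HOX-A9 DNA control → 5 min ambient → add FLSN-HOX-A9 solution (50 nM) → spin → 30 min ambient → fluorescence polarization. Tris pH 7.5/NaCl/DTT/BSA buffer.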
GLA inh pH 4.5 – inhibitors of human alpha-galactosidase A at pH 4.5; P06280; 230,000 tested, under 10 active; activity change, negative = inhibition, % at 105 µM; purified enzyme, 4-MU-alpha-Gal fluorescence, pH 4.5;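 note: 0% = full activity with enzyme and -100% = basal without enzyme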
MLL CXXC Fl – MLL CXXC-DNA interaction inhibition, fluorescein FP | shares compounds with MLL CXXC-DNA inh | MLL CXXC-DNA binding, fluorescein FP | Potency, µM (highest dose often 345 µM), for the others: at the top dose activity change, negative = inhibition, most hits filed as inhibitors | actives 70% (n = 200); note: potency is the fitted concentration of half-maximal effect; nearly all actives have a fitted effect of over 80% in size
MLL CXXC FP-TR – inhibitors of human MLL CXXC domain-DNA interaction, Texas Red format; actives 40% (n = 200); MLL CXXC-DNA binding, Texas Red fluorescence polarization; Potency, µM (top dose mostly 345 µM), for the others: top-dose activity change, negative = inhibition, usual class: inhibitors; shares compounds with MLL CXXC-DNA inh; note: potency is the fitted concentration of half-maximal effect; % is set by controls: 0 for no effect and ±100 for the full control effect; nearly all actives have a fitted effect of over 75% in size
MLL CXXC TRF – disrupts human MLL CXXC domain binding to DNA by HTRF; shares compounds with MLL CXXC-DNA inh; MLL CXXC-DNA binding, HTRF, biochemical; Potency, µM (titrated, usually from 172 µM), without a hit: top-dose activity change, negative = inhibition, most hits filed as inhibitors; actives 30% (n = 210); AID 624162; note: % is set by controls: 0 for no effect and ±100 for the full control effect; nearly all actives have a fitted effect of over 80% in size
An asterisk follows results filed as active; i = inactive; ? = inconclusive; / = no result given; [ ] = remark or other dose. Unless noted, calls come from the whole dose curve; as a rule, active = well fitted curve in the direction sought with a large enough effect; inconclusive = small, poorly fitted or top-dose-only effect, or another doubt; inactive = no such curve, though single readings can be large; an effect the other way counts as inactive or inconclusive.

SMILES | Menin-MLL FL inh | aGal spleen mod | a7 integrin act | Menin MLL FP TR | MLL CXXC-DNA inh | GLA inh pH 4.5 | MLL CXXC Fl | MLL CXXC FP-TR | MLL CXXC TRF
CCCCC[C@]12Cc3ccccc3C(O1)c1c(cc(C)oc1=O)O2 | -1.8[11.7 µM] | / | / | -9.2%[11.7 µM] | 0.3%[23 µM] | / | / | / | /
Nc1nnc(SCC(=O)c2ccccc2)s1 | -2.2 | 1.3% | 22.5% | -0.8% | 1.8% | 2.7 | / | / | /
CCOC(=O)/C(=C/C=C1\Sc2cc(OCC)c(OCC)cc2N1CC)C(C)=O | ? | -7.5% | ? | -23.1% | ? | -11.3 | 0.565µM* | ? | 61.2%
C=Cc1c(C)/c2[n-]/c1=C\c1[n-]c(c(CC)c1C)/C=c1\[n-]c3c(c1C)C(=O)C(C(=O)[O-])C=3c1[n-]c(c(C)c1CCC(=O)[O-])\C=2.[Cu].[Na+].[Na+] (stereo unspecified) | -26.5 | -4.9% | / | ? | ? | -5.3 | 44.8µM* | 126µM* | 7.69µM*
Cc1ccccc1S(=O)(=O)NC1OC(=O)C(Oc2ccccc2)=C1Br (stereo unspecified) | 0.2 | 9.2% | 0.5% | ? | ? | -3.1 | / | / | /
O=C(Nc1nc2ccccc2s1)c1cccc(S(=O)(=O)N2CCc3ccccc32)c1 | 11.3 | 6.5% | -19.0% | / | 2.3% | -14.1 | / | / | /
Cc1cccc(OCc2nc(C#N)c(N3CC(C)CC(C)C3)o2)c1 (stereo unspecified) | 0.7 | -1.1% | -27.8% | -11.1% | -9.2% | -4.4 | / | / | /
CCN(CC)CCC[C@H](C)Nc1c2ccc(Cl)cc2nc2ccc(OC)cc12 | ? | -0.2%[29.1 µM] | / | -22.5%[24.8 µM] | 44.7µM* | -1.0 | 50.3µM* | ? | -0.2%
Cc1cc(-c2ccc(N=Nc3cc(S(=O)(=O)O)c4ccccc4c3N)c(C)c2)ccc1N=Nc1cc(S(=O)(=O)O)c2ccccc2c1N | / | -7.2% | / | / | / | / | / | / | /
COc1ccc(NS(=O)(=O)c2ccc(Cl)s2)cn1 | ? | -3.9% | 11.4% | / | ? | 4.6 | 126µM* | 2.1% | 0.2%
COC(=O)C1C(C)OC(=O)NC1c1ccccc1 (stereo unspecified) | -7.1[11.7 µM] | -1.2%[17.5 µM] | / | 7.6%[11.7 µM] | / | / | / | / | /
Oc1ccc(NCc2ccc(OCc3ccccc3)cc2)cc1 | ? | / | -73.7% | ? | -10.6% | / | / | / | /
COc1ccccc1N1CCN(CCCCN2C(=O)CCC2=O)CC1 | ? | -2.1% | / | 9.0%[24.8 µM] | / | -12.3 | / | / | /
CN1CCN(c2cc(N3CCN(C(=O)c4ccco4)CC3)c3c4c(onc24)-c2ccccc2C3=O)CC1 | ? | / | -66.8% | ? | ? | / | / | / | /
COc1ccc(C2OC34CCCCC3C(C#N)(C#N)C2(C#N)C(=N)O4)cc1 (stereo unspecified) | ? | ? | -14.1% | ? | 28.2µM* | 27.9 | 142µM* | 113µM* | -3.1%
Cc1cc(N)c2cc(NC(=O)Nc3ccc4nc(C)cc(N)c4c3)ccc2n1 | -29.9 | / | / | 15.8µM* | / | / | 8.95µM* | ? | 9.68µM*
CCOC(=O)c1c(NC(C)=O)sc2c(OCCN(CC)CC)c(Br)ccc12 | 1.6 | 5.0% | 0.5% | ? | 35.5µM* | -17.8 | 113µM* | 4.9% | 2.1%
CCCCC/C=C\C/C=C\C/C=C\CCCCC(=O)NC(C)C(=O)O (stereo unspecified) | -2.2 | 0.0% | / | 10.6% | / | -3.0 | / | / | /
CCCCCCN(C(=O)CCCCCN1C(=O)NC(c2ccccc2-c2ccccc2)C(C(=O)OCc2ccccc2)=C1C)C(C(=O)NCCCC)c1ccc(OCC(=O)OC)c(C(=O)OC)c1 (stereo unspecified) | 0.2 | 2.1% | / | 0.1% | / | ? | / | / | /
COc1ccc(CNc2ncnc3ccc(-c4cccc(C#N)c4)cc23)c(OC)c1 | -4.7 | -2.2% | / | 3.4% | / | / | / | / | /
C[C@@H]1/C=C\CC(=O)OC[C@H](C)C(=O)N2CCC[C@@H]2C(=O)OC1 | -3.7[11.7 µM] | -2.4%[17.5 µM] | / | 0.4%[11.7 µM] | / | / | / | / | /
Nc1ccc2cc3ccc(N)cc3nc2c1 | ? | / | / | -14.8% | ? | / | 1.13µM* | 35.6µM* | ?
CSC1=NCCCN1C(=O)c1c(-c2ccccc2Cl)noc1C | -2.8 | 7.7% | -9.7% | / | ? | 12.0 | ? | 24.9% | -4.7%
COc1ccc(C2CC(c3ccccc3O)=NN2C(=O)c2ccccc2)cc1OC (stereo unspecified) | 2.9 | / | -19.5% | -0.5% | ? | / | / | / | /
O=C1OC(c2ccc(Cl)cc2)/C(=C(/O)c2ccccc2)C1=O (stereo unspecified) | -1.8 | -6.6% | -14.4% | 34.3% | ? | 3.3 | 5.2% | 126µM* | 30.5%
SMILES | Menin-MLL FL inh | aGal spleen mod | a7 integrin act | Menin MLL FP TR | MLL CXXC-DNA inh | GLA inh pH 4.5 | MLL CXXC Fl | MLL CXXC FP-TR | MLL CXXC TRF
Cc1ccccc1S(=O)(=O)NC1OC(=O)C(Cl)=C1Cl (stereo unspecified) | 1.9 | 4.9% | -14.5% | 0.4% | ? | 4.9 | 44.8µM* | 159µM* | ?
O=C(O)c1ccc(NC2=C/C(=N/S(=O)(=O)c3ccccc3)c3ccccc3C2=O)cc1 | -5.3 | -3.9% | -61.3% | ? | ? | 5.2[21.1 µM] | ? | ? | 77.3%
O=C(Nc1cc(C(=O)Nc2ccc(S(=O)(=O)O)cc2S(=O)(=O)O)cc(C(=O)Nc2ccc(S(=O)(=O)O)cc2S(=O)(=O)O)c1)Nc1cc(C(=O)Nc2ccc(S(=O)(=O)O)cc2S(=O)(=O)O)cc(C(=O)Nc2ccc(S(=O)(=O)O)cc2S(=O)(=O)O)c1 | ? | -13.5% | / | ? | 3.55µM* | 9.8 | 4.48µM* | 11.3µM* | 3.06µM*
CSCC[C@H](NC(=O)c1ccc(NC[C@@H](N)CS)cc1-c1ccccc1)C(=O)O | 1.5 | -14.0% | / | 1.3% | / | / | / | / | /
O=C1C(=Cc2cccs2)C(=O)c2ccccc21 | -4.4 | -2.8% | 9.1% | 10.4% | ? | -1.1 | 22.5µM* | ? | 15.0%
Nc1cc(C(=O)O)c(N)c2c1C(=O)c1ccccc1C2=O | ? | 4.4% | 23.4% | / | 31.6µM* | -2.7 | 113µM* | 40µM* | 149.7%
Nc1c(C(=O)c2ccccc2)sc2snc(SCC(=O)c3ccccc3)c12 | ? | 2.7% | -26.7% | ? | ? | -1.9 | i | -4.8% | 11.3%

Screens (PubChem)
